Among all 11,000 compounds or so, about 310 (2.8%) were called active. This is one part of a sample in which actives are shown more often than they occur. Cut-off read from the data, not from the text of the source: active = activity change below about -85%; inactive = the rest.

The subject of the assay is intestinal alkaline phosphatase [Mus musculus]. The assay can be described thus: activators of mouse IAP, confirmation, biochemical, luminescence, single concentration (AID 434970). The note with it: purified mouse IAP, CDP-Star luminescence, 30 min, at 10 µM; activation factor: measured here: IAP activation factor, stronger effect = higher value; activity change, negative = activation: stronger effect = lower value.
Consider `CCOC(=O)N1CCN(C(=O)Nc2ccc(Cl)cc2Cl)CC1`, for which the activation factor stood at 1.02 and the activity change, negative = activation was -1.6% (inactive).

Turning to `COc1cccc(NC(=O)CC2COc3ccccc3O2)c1` (configuration not stated), the activation factor is 1.15 and the activity change, negative = activation was -15% (inactive).

As to `CCOc1ccc(NC(=O)N2CCC(C(=O)c3ccc(F)cc3)CC2)cc1`, the activation factor amounted to 1.07 and the activity change, negative = activation is -7.1% (inactive).

Turning to `COc1ccc(N2C(=O)C3CCCN3C2c2ccccc2)cc1Cl` (configuration not stated), the activation factor was found to be 0.895 and the activity change, negative = activation was 10.5% (inactive).

Regarding `Cn1c(=O)c2c(nc(SCC(=O)N3CCCCCC3)n2C)n(C)c1=O`, the activation factor is 1.08 and the activity change, negative = activation was -7.85% (inactive).

For the molecule `Cc1onc(-c2ccccc2)c1C(=O)NCc1cccs1`, the activation factor came out at 1.01 and the activity change, negative = activation was -0.85% (inactive).

`CC/C(=N\n1nnnc1Nc1ccccc1)c1ccccc1`: the activation factor came out at 1.02 and the activity change, negative = activation is -2.45% (inactive).

`N#Cc1nc(COc2ccc(Cl)cc2)oc1N1CCCCCC1`: the activation factor came out at 0.964 and the activity change, negative = activation was 3.6% (inactive).

Turning to `Cn1nc(OCc2ccccc2)ccc1=O`, the activation factor came out at 0.947 and the activity change, negative = activation was 5.35% (inactive).

Take `CC(C)CN(C(=O)COC(=O)Cn1cnc2ccccc2c1=O)C1CCS(=O)(=O)C1` (configuration not stated): the activation factor turned out to be 0.927 and the activity change, negative = activation was 7.25% (inactive).

With `CCn1nccc1C(=O)Nc1ccc(Cl)c(Cl)c1`, the activation factor was found to be 0.952 and the activity change, negative = activation is 4.85% (inactive).

Take `Cc1ccc(NC(=O)Nc2ccc(F)c(Cl)c2)cc1`: the activation factor was 1.35 and the activity change, negative = activation was -35% (inactive).

As for `Cc1ccc2oc(-c3ccc(NC(=O)c4ccc5c(c4)OCO5)cc3)nc2c1`, the activation factor was 0.944 and the activity change, negative = activation was 5.6% (inactive).

`Cc1cccc(NC(=S)NC2CC3CCCC(C2)N3CC(C)C)c1` (configuration not stated): the activation factor came to 2.45 and the activity change, negative = activation is -145% (active).

As for `CC(C)N1CC2=C(OC(N)=C(C#N)C2c2cccnc2)/C(=C/c2cccnc2)C1` (configuration not stated), the activation factor came to 0.917 and the activity change, negative = activation was 8.3% (inactive).

On to `Cc1ccccc1N(CC(=O)N1CCN(c2ccccc2)CC1)S(C)(=O)=O`, for which the activation factor stood at 0.932 and the activity change, negative = activation is 6.8% (inactive).

On to `Cc1cc(C(=O)CSc2nnc(-c3cccc(F)c3)n2N)c(C)n1Cc1ccc2c(c1)OCO2`, for which the activation factor was determined as 0.849 and the activity change, negative = activation is 15.2% (inactive).

Consider `CCCCOc1ccc(-c2nnc(-c3ccncc3)o2)cc1`, for which the activation factor is 0.94 and the activity change, negative = activation was 6.05% (inactive).

`C[C@]12c3[nH]c4ccc(Cl)cc4c3CCN1C(=O)[C@@H](CC(=O)NCc1cccc(C(F)(F)F)c1)C[C@@H]2C(=O)N1CCCCC1`: the activation factor was found to be 1.26 and the activity change, negative = activation is -26.2% (inactive).

Regarding `COc1ccc(C2/C=C\CN(C(=O)OCC3c4ccccc4-c4ccccc43)CC(=O)N2Cc2cccc(F)c2)cc1` (configuration not stated), the activation factor turned out to be 1.1 and the activity change, negative = activation was -10.4% (inactive).

For the molecule `S=C(NCc1ccccc1)NCc1ccc(CNC(=S)NCc2ccccc2)cc1`, the activation factor stood at 1.39 and the activity change, negative = activation is -39.4% (inactive).

Regarding `CCc1ccc(NC(=S)NC2CC3CCCC(C2)N3Cc2ccccc2)cc1` (configuration not stated), the activation factor was 2.7 and the activity change, negative = activation is -170% (active).

Take `CCC1CCC(NC(=O)Nc2cccc(OC)c2)CC1` (configuration not stated): the activation factor was determined as 2.37 and the activity change, negative = activation was -137% (active).

Regarding `OC[C@@H]1[C@@H](c2ccc(F)cc2)C(c2ccccc2)=NN1c1ccccc1`, the activation factor stood at 1.73 and the activity change, negative = activation was -72.9% (inactive).

For the molecule `C#CCOCCOCCOCCNc1nc(N2CCN(C(=O)CCCCCCCCCCNC(=O)Cn3cc(CCCCCN)nn3)CC2)nc(N2CCN(C(=O)CCCCCCCCCCNC(=O)[C@H](CO)n3cc(CCCSC)nn3)CC2)n1`, the activation factor is 2.53 and the activity change, negative = activation was -153% (active).

In the case of `CN1CCN(S(=O)(=O)c2ccc(SCCOc3ccccc3)nc2)CC1`, the activation factor is 0.96 and the activity change, negative = activation is 4% (inactive).

For the origin of these results see PubChem BioAssay AID434970 (Sanford-Burnham Center for Chemical Genomics, 2010).
